Screening results as filed in PubChem.
An excerpt weighted towards active compounds, which were near 4.5% of everything screened.
NALP3 yeast inh – inhibitors of NALP3 inflammasome in yeast. Yeast reconstituted NLRP3/ASC/caspase-1, beta-gal luminescence, 24 h. inhibition, % at 10 µM. hit rate 0.39% among 330,000. AID 2825;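 active means inhibition of 50% or more; inactive means inhibition below 50%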
SKKanGAS inh – inhibitors of SKKanGAS S. pyogenes growth in kanamycin (SK-promoter or general growth effect). BacTiter-Glo, 6 h. inhibition, % at 7.5 µM. hit rate 1.3% among 300,000;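 active means mean replicate score, as percent of positive control median, at least 50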;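 further: strain carries kanamycin resistance gene driven by streptokinase promoter and grows in 40 µg/ml kanamycin; loss of luminescence reflects streptokinase promoter inhibition or plain growth inhibition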
tim23-1 inh – tim23-1 yeast growth inhibition; inhibition, % at 20 µM; hit rate 1.3% among 330,000; S. cerevisiae tim23-1 growth, BacTiter-Glo luminescence, 24 h;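 active means growth inhibition of the mutant yeast at or above 50%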;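 further: temperature-sensitive mutant grown at 25 °C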
PfHsp90 yeast 2 – reduces growth (ATP signal) of yeast expressing P. falciparum Hsp90; hit rate 0.32% among 310,000; inhibition, % at 9.4 µM; S. cerevisiae expressing PfHsp90, BacTiter-Glo ATP, 48 h; yeast lacking PDR1 and PDR3 efflux regulators;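 active means every replicate shows inhibition above about 80%, whatever the replicate mean, limit read from the data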
TIM10 inh – inhibits growth of TIM10 yeast strain | S. cerevisiae TIM10 strain growth, BacTiter-Glo luminescence, 24 h | inhibition, % at 10 µM | hit rate 1.4% among 330,000 | AID 463195;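 active means inhibition of 40% or more at the single tested concentration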;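 further: wild-type TIM10 isogenic control strain grown at permissive 25 °C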
tim10-1 inh – inhibits growth of tim10-1 mutant yeast; S. cerevisiae tim10-1 ts strain growth, BacTiter-Glo, 24 h; inhibition, % at 20 µM; hit rate 2.2% among 330,000;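 active means inhibition of at least 40%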;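 further: mutant grown at 25 °C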
tim10-1 confirm – confirmation of tim10-1 mutant yeast growth inhibitors; inhibition, % at 20 µM; S. cerevisiae tim10-1 ts strain growth, BacTiter-Glo, 24 h; shares compounds with tim10-1 inh; hit rate 56% among 7,400; AID 463213;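 active means inhibition of yeast growth at or above a set limit in either of two repeat tests at 20 µM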;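 further: tim10-1 mutant grown at permissive 25 °C to find synthetic lethal compounds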
Numbers stand for hits.

What do the screens show for `Clc1nc(-c2ccccc2)ncc1Oc1ccccc1`?
NALP3 yeast inh: inactive; SKKanGAS inh: inactive; tim23-1 inh: inactive; TIM10 inh: inactive; tim10-1 inh: inactive

Results for COc1ccc(CC(=O)N2CCN(S(=O)(=O)c3cc(Cl)ccc3Cl)CC2)cc1 ?
NALP3 yeast inh: inactive; tim23-1 inh: inactive; PfHsp90 yeast 2: inactive; TIM10 inh: inactive; tim10-1 inh: inactive

Results for CCOC(=O)c1ccc(NC(=O)c2sc3nc4n(c(=O)c3c2C)CCC4)cc1 ?
NALP3 yeast inh: inactive; SKKanGAS inh: 62; tim23-1 inh: inactive; PfHsp90 yeast 2: inactive; TIM10 inh: inactive; tim10-1 inh: 48; tim10-1 confirm: inactive

How did O=C(COc1ccccc1-c1ccccc1)N/N=C/c1ccccn1 do in these assays?
NALP3 yeast inh: inactive; SKKanGAS inh: inactive; tim23-1 inh: inactive; PfHsp90 yeast 2: inactive; TIM10 inh: inactive; tim10-1 inh: inactive

Results for Cc1ccc(C(=O)NCCONC(=O)c2ccc(C)cc2)cc1 ?
NALP3 yeast inh: inactive; SKKanGAS inh: inactive; tim23-1 inh: inactive; PfHsp90 yeast 2: inactive; TIM10 inh: inactive; tim10-1 inh: inactive

What do the screens show for `CSc1cccc(NC(=S)N2CCC(c3ccccc3)C2)c1` (stereo not given)?
NALP3 yeast inh: inactive; SKKanGAS inh: inactive; tim23-1 inh: inactive; PfHsp90 yeast 2: inactive; TIM10 inh: inactive; tim10-1 inh: 48; tim10-1 confirm: inactive

Results for Oc1c(CN2CCCC(C(F)(F)F)C2)cc(Cl)c2ccccc12 (stereo not given) ?
NALP3 yeast inh: inactive; SKKanGAS inh: inactive; tim23-1 inh: inactive; PfHsp90 yeast 2: inactive; TIM10 inh: inactive; tim10-1 inh: 42; tim10-1 confirm: inactive

How did Cc1cc(C)c(OCC(=O)Nc2ccc(S(=O)(=O)N3CCCC3)cc2)c(C)c1 do in these assays?
NALP3 yeast inh: inactive; SKKanGAS inh: inactive; tim23-1 inh: inactive; PfHsp90 yeast 2: inactive; TIM10 inh: inactive; tim10-1 inh: 41; tim10-1 confirm: 39

Results for COC(=O)c1ccc(N2CCN(c3ccccc3)CC2)c(N)c1 ?
NALP3 yeast inh: inactive; SKKanGAS inh: inactive; tim23-1 inh: inactive; PfHsp90 yeast 2: inactive; TIM10 inh: inactive; tim10-1 inh: 80; tim10-1 confirm: inactive

How did Cc1cc(NC(=O)CSc2n[nH]c(-c3ccc(Cl)cc3Cl)n2)no1 do in these assays?
NALP3 yeast inh: inactive; tim23-1 inh: inactive; PfHsp90 yeast 2: inactive; TIM10 inh: inactive; tim10-1 inh: inactive

How did CCOc1ccc(NC(=O)COC(=O)c2ccc3c(c2)C(=O)N(CCc2ccccc2)C3=O)cc1 do in these assays?
NALP3 yeast inh: inactive; SKKanGAS inh: inactive; tim23-1 inh: inactive; PfHsp90 yeast 2: inactive; TIM10 inh: inactive; tim10-1 inh: inactive

What do the screens show for `COc1ccc(CNc2oc(COc3ccccc3)nc2C#N)cc1`?
NALP3 yeast inh: inactive; SKKanGAS inh: inactive; tim23-1 inh: inactive; TIM10 inh: inactive; tim10-1 inh: inactive

Results for Cc1cc(=O)oc2cc3c(cc12)OCO3 ?
NALP3 yeast inh: inactive; SKKanGAS inh: inactive; tim23-1 inh: inactive; PfHsp90 yeast 2: inactive; TIM10 inh: inactive; tim10-1 inh: inactive

Results for CCOc1cc(C(=O)N(CC)CC(=O)Nc2c(F)cccc2F)ccc1OCC(=O)N1CCOCC1 ?
NALP3 yeast inh: inactive; tim23-1 inh: inactive; TIM10 inh: inactive; tim10-1 inh: inactive

Results for Cc1ccc(OCCC(=O)OCC(=O)NCCc2ccc(Cl)cc2)cc1 ?
NALP3 yeast inh: inactive; SKKanGAS inh: inactive; tim23-1 inh: inactive; TIM10 inh: inactive; tim10-1 inh: inactive

How did COc1ccccc1OCCCn1cc(C#N)c2ccccc21 do in these assays?
NALP3 yeast inh: inactive; SKKanGAS inh: inactive; tim23-1 inh: inactive; PfHsp90 yeast 2: inactive; TIM10 inh: inactive; tim10-1 inh: inactive

How did Cc1ccc(C2CC2C(=O)NNC(=S)Nc2ccc(Cl)cc2)cc1 (stereo not given) do in these assays?
NALP3 yeast inh: inactive; SKKanGAS inh: inactive; tim23-1 inh: inactive; PfHsp90 yeast 2: inactive; TIM10 inh: inactive; tim10-1 inh: 46; tim10-1 confirm: inactive

Results for OCCNc1ncnc2c1sc1nc(N3CCOCC3)c3c(c12)CCC3 ?
NALP3 yeast inh: inactive; SKKanGAS inh: inactive; tim23-1 inh: inactive; PfHsp90 yeast 2: inactive; TIM10 inh: inactive; tim10-1 inh: 49.2; tim10-1 confirm: inactive

Results for O=c1c2ccccc2nnn1CSc1ccc2c(c1)OCCO2 ?
NALP3 yeast inh: inactive; SKKanGAS inh: inactive; tim23-1 inh: inactive; PfHsp90 yeast 2: inactive; TIM10 inh: inactive; tim10-1 inh: 41.8; tim10-1 confirm: 35.2

What do the screens show for `CN1N=C(N)c2cn(C3OC(COP(=O)(O)O)C(O)C3O)c3ncnc1c23` (stereo not given)?
PfHsp90 yeast 2: inactive

Results for Cc1nn(-c2ccccc2)c(C)c1C(=O)NCc1ccc(F)cc1 ?
NALP3 yeast inh: inactive; SKKanGAS inh: inactive; tim23-1 inh: inactive; PfHsp90 yeast 2: inactive; TIM10 inh: inactive; tim10-1 inh: inactive

How did CCn1c(=O)n(CC)c2cc(N3CCCC3)c(NC(=O)c3cccc(OC)c3)cc21 do in these assays?
NALP3 yeast inh: inactive; SKKanGAS inh: inactive; tim23-1 inh: inactive; PfHsp90 yeast 2: inactive; TIM10 inh: inactive; tim10-1 inh: 46.6; tim10-1 confirm: inactive

How did O=S(=O)(Nc1nc2ccccc2nc1NCc1ccco1)c1ccccc1 do in these assays?
NALP3 yeast inh: inactive; SKKanGAS inh: inactive; tim23-1 inh: inactive; PfHsp90 yeast 2: inactive; TIM10 inh: inactive; tim10-1 inh: inactive

What do the screens show for `FC(F)(F)c1ccc(NC(=S)NC2CCCCC2)cc1`?
NALP3 yeast inh: inactive; SKKanGAS inh: inactive; tim23-1 inh: inactive; PfHsp90 yeast 2: inactive; TIM10 inh: inactive; tim10-1 inh: 43; tim10-1 confirm: 38

What do the screens show for `COc1cccc(N2CCN(c3ccc4nnc(CCC(=O)Nc5ccccn5)n4n3)CC2)c1`?
NALP3 yeast inh: inactive; SKKanGAS inh: inactive; tim23-1 inh: inactive; PfHsp90 yeast 2: inactive; TIM10 inh: inactive; tim10-1 inh: inactive

What do the screens show for `O=C(CCNS(=O)(=O)c1ccc2[nH]c(=O)oc2c1)Nc1cccc(Br)c1`?
NALP3 yeast inh: inactive; SKKanGAS inh: inactive; tim23-1 inh: inactive; PfHsp90 yeast 2: inactive; TIM10 inh: inactive; tim10-1 inh: inactive

Results for COc1ccc(-c2cc(C(F)F)n3ncc(C(=O)N4CCc5ccccc5C4)c3n2)cc1 ?
NALP3 yeast inh: inactive; SKKanGAS inh: inactive; tim23-1 inh: inactive; PfHsp90 yeast 2: inactive; TIM10 inh: inactive; tim10-1 inh: 41; tim10-1 confirm: inactive

How did COc1ccc(OCc2cc(C(=O)N3CCN(C4CCCC4)CC3)no2)c(Cl)c1 do in these assays?
NALP3 yeast inh: inactive; SKKanGAS inh: inactive; tim23-1 inh: inactive; PfHsp90 yeast 2: inactive; TIM10 inh: inactive; tim10-1 inh: 43; tim10-1 confirm: 33

What do the screens show for `CCN(CC)c1ccc(NC(=O)CCCCCN2C(=O)c3ccccc3C2=O)cc1`?
NALP3 yeast inh: inactive; SKKanGAS inh: inactive; tim23-1 inh: inactive; TIM10 inh: inactive; tim10-1 inh: 46; tim10-1 confirm: 42
